{"source": "ChEMBL document CHEMBL1157539", "about": "“Thousands of chemical starting points for antimalarial lead identification” (Nature, 2010)", "format_in_all_cases": "functional", "key": {"Plasmodium falciparum [1]": {"test_system": "Plasmodium falciparum", "assay": "GSK_TCMDC: Inhibition of Plasmodium falciparum 3D7 in whole red blood cells, using parasite LDH activity as an index of growth. Test compounds present at 2uM"}, "Plasmodium falciparum [2]": {"test_system": "Plasmodium falciparum", "assay": "GSK_TCMDC: Inhibition of Plasmodium falciparum Dd2 in whole red blood cells, using parasite LDH activity as an index of growth. Test compounds present at 2uM"}, "HepG2": {"test_system": "HepG2", "assay": "GSK_TCMDC: Percent inhibition of human HepG2 cell line. Test compounds present at 10uM."}}, "data": [{"smiles": "Cc1n[nH]c2ccc(-c3cc(OC[C@@H](N)Cc4ccccc4)cnc3-c3ccccc3OCc3cccc(F)c3)cc12.O=C(O)C(F)(F)F", "values": [{"measurement": "Inhibition", "setting": "Plasmodium falciparum [1]", "result": 91, "unit": "%"}, {"measurement": "Inhibition", "setting": "Plasmodium falciparum [2]", "result": 91, "unit": "%"}, {"measurement": "Inhibition", "setting": "HepG2", "result": 55, "unit": "%"}]}, {"smiles": "CC(=O)c1ccc2c(c1)CCN(CCC1CCC(NC(=O)c3cc4ccccc4[nH]3)CC1)CC2.Cl", "note": "(stereo not given)", "values": [{"measurement": "Inhibition", "setting": "Plasmodium falciparum [1]", "result": 86, "unit": "%"}, {"measurement": "Inhibition", "setting": "Plasmodium falciparum [2]", "result": 47, "unit": "%"}, {"measurement": "Inhibition", "setting": "HepG2", "result": 64, "unit": "%"}]}, {"smiles": "CC(C(=O)OCCOCn1cnc2c(=O)[nH]c(N)nc21)N(C)C(=O)OC(C)(C)C", "note": "(stereo not given)", "values": [{"measurement": "Inhibition", "setting": "Plasmodium falciparum [1]", "result": 87, "unit": "%"}, {"measurement": "Inhibition", "setting": "Plasmodium falciparum [2]", "result": 0, "unit": "%"}, {"measurement": "Inhibition", "setting": "HepG2", "result": 28, "unit": "%"}]}, {"smiles": "COc1cc(CNC[C@@H](O)[C@H](Cc2ccccc2)NC(=O)c2cc(OC(C)C)cc(N3CCCS3(=O)=O)c2)cc(OC)c1.Cl", "values": [{"measurement": "Inhibition", "setting": "Plasmodium falciparum [1]", "result": 97, "unit": "%"}, {"measurement": "Inhibition", "setting": "Plasmodium falciparum [2]", "result": 72, "unit": "%"}, {"measurement": "Inhibition", "setting": "HepG2", "result": 0, "unit": "%"}]}, {"smiles": "O=C(Nc1ccc(-c2nc3ccccc3[nH]2)cc1)c1cncc(Br)c1", "values": [{"measurement": "Inhibition", "setting": "Plasmodium falciparum [1]", "result": 95, "unit": "%"}, {"measurement": "Inhibition", "setting": "Plasmodium falciparum [2]", "result": 49, "unit": "%"}, {"measurement": "Inhibition", "setting": "HepG2", "result": 35, "unit": "%"}]}, {"smiles": "CNCCNCc1ccc(-c2ccc(-c3nc4cccc(C)c4[nH]3)s2)cc1.O=C(O)C(F)(F)F", "values": [{"measurement": "Inhibition", "setting": "Plasmodium falciparum [1]", "result": 97, "unit": "%"}, {"measurement": "Inhibition", "setting": "Plasmodium falciparum [2]", "result": 26, "unit": "%"}, {"measurement": "Inhibition", "setting": "HepG2", "result": 16, "unit": "%"}]}, {"smiles": "COc1cc2c(cc1C(F)(F)F)N(C(=O)Nc1cc(F)cc(-c3cncnc3)c1)CC2", "values": [{"measurement": "Inhibition", "setting": "Plasmodium falciparum [1]", "result": 97, "unit": "%"}, {"measurement": "Inhibition", "setting": "Plasmodium falciparum [2]", "result": 52, "unit": "%"}, {"measurement": "Inhibition", "setting": "HepG2", "result": 15, "unit": "%"}]}, {"smiles": "Cc1cccc2nc(-c3ccc(-c4cccc(NC(=O)C(C)CN5CCN(C)CC5)c4)cc3)[nH]c12", "note": "(stereo not given)", "values": [{"measurement": "Inhibition", "setting": "Plasmodium falciparum [1]", "result": 98, "unit": "%"}, {"measurement": "Inhibition", "setting": "Plasmodium falciparum [2]", "result": 51, "unit": "%"}, {"measurement": "Inhibition", "setting": "HepG2", "result": 5, "unit": "%"}]}, {"smiles": "O=C(/C=C/c1ccc(Cl)c(Cl)c1)NCCCCCN1CCC(NC(=O)Nc2ccc(Cl)cc2F)CC1", "values": [{"measurement": "Inhibition", "setting": "Plasmodium falciparum [1]", "result": 100, "unit": "%"}, {"measurement": "Inhibition", "setting": "Plasmodium falciparum [2]", "result": 40, "unit": "%"}, {"measurement": "Inhibition", "setting": "HepG2", "result": 100, "unit": "%"}]}, {"smiles": "CC1(C(=O)Nc2ccc([N+](=O)[O-])cc2O)CC2c3ccccc3C1c1ccccc12", "note": "(stereo not given)", "values": [{"measurement": "Inhibition", "setting": "Plasmodium falciparum [1]", "result": 98, "unit": "%"}, {"measurement": "Inhibition", "setting": "Plasmodium falciparum [2]", "result": 16, "unit": "%"}, {"measurement": "Inhibition", "setting": "HepG2", "result": 37, "unit": "%"}]}, {"smiles": "O=C(CC1NC(=O)c2ccccc21)Nc1ccc(-c2cccc(-c3nc4cc(C(F)(F)F)ccc4[nH]3)c2)cc1", "note": "(stereo not given)", "values": [{"measurement": "Inhibition", "setting": "Plasmodium falciparum [1]", "result": 95, "unit": "%"}, {"measurement": "Inhibition", "setting": "Plasmodium falciparum [2]", "result": 36, "unit": "%"}, {"measurement": "Inhibition", "setting": "HepG2", "result": 69, "unit": "%"}]}, {"smiles": "COc1cc2nc(N3CCC(CNC(=O)c4ccc(-c5ccc(C(=O)N(C)C)cc5O)cc4)CC3)nc(N)c2cc1OC", "values": [{"measurement": "Inhibition", "setting": "Plasmodium falciparum [1]", "result": 100, "unit": "%"}, {"measurement": "Inhibition", "setting": "Plasmodium falciparum [2]", "result": 90, "unit": "%"}, {"measurement": "Inhibition", "setting": "HepG2", "result": 2, "unit": "%"}]}, {"smiles": "COc1ccc(C=NN=c2cc[nH]c3ccccc23)c2ccccc12", "values": [{"measurement": "Inhibition", "setting": "Plasmodium falciparum [1]", "result": 100, "unit": "%"}, {"measurement": "Inhibition", "setting": "Plasmodium falciparum [2]", "result": 98, "unit": "%"}, {"measurement": "Inhibition", "setting": "HepG2", "result": 27, "unit": "%"}]}, {"smiles": "CCOc1ccc2[nH]c(C)cc(=NN=Cc3ccncc3)c2c1", "values": [{"measurement": "Inhibition", "setting": "Plasmodium falciparum [1]", "result": 99, "unit": "%"}, {"measurement": "Inhibition", "setting": "Plasmodium falciparum [2]", "result": 78, "unit": "%"}, {"measurement": "Inhibition", "setting": "HepG2", "result": 8, "unit": "%"}]}, {"smiles": "Cc1cc(OCC2CCN(c3ncc(C(=O)Nc4ccccc4)cc3Cl)CC2)ccc1F", "values": [{"measurement": "Inhibition", "setting": "Plasmodium falciparum [1]", "result": 91, "unit": "%"}, {"measurement": "Inhibition", "setting": "Plasmodium falciparum [2]", "result": 87, "unit": "%"}, {"measurement": "Inhibition", "setting": "HepG2", "result": 27, "unit": "%"}]}, {"smiles": "Cc1cccc2nc(-c3cccc(-c4ccc(CN5CCN(CCO)CC5)cc4)c3)[nH]c12.O=C(O)C(F)(F)F", "values": [{"measurement": "Inhibition", "setting": "Plasmodium falciparum [1]", "result": 100, "unit": "%"}, {"measurement": "Inhibition", "setting": "Plasmodium falciparum [2]", "result": 63, "unit": "%"}, {"measurement": "Inhibition", "setting": "HepG2", "result": 12, "unit": "%"}]}, {"smiles": "Cc1cc(F)ccc1N(c1nc(-c2cc(Cl)ccc2Cl)cs1)C1CCNC1.O=C(O)C(F)(F)F", "note": "(stereo not given)", "values": [{"measurement": "Inhibition", "setting": "Plasmodium falciparum [1]", "result": 99, "unit": "%"}, {"measurement": "Inhibition", "setting": "Plasmodium falciparum [2]", "result": 3, "unit": "%"}, {"measurement": "Inhibition", "setting": "HepG2", "result": 19, "unit": "%"}]}, {"smiles": "COc1ccc2nc(C)cc(N/N=C/c3cccc([N+](=O)[O-])c3)c2c1", "values": [{"measurement": "Inhibition", "setting": "Plasmodium falciparum [1]", "result": 100, "unit": "%"}, {"measurement": "Inhibition", "setting": "Plasmodium falciparum [2]", "result": 97, "unit": "%"}, {"measurement": "Inhibition", "setting": "HepG2", "result": 6, "unit": "%"}]}, {"smiles": "CC(C)CN1CCCN(Cc2cccc(NC(=O)c3ccc(Cl)c(Cl)c3)c2)CC1.O=C(O)C(F)(F)F", "values": [{"measurement": "Inhibition", "setting": "Plasmodium falciparum [1]", "result": 91, "unit": "%"}, {"measurement": "Inhibition", "setting": "Plasmodium falciparum [2]", "result": 9, "unit": "%"}, {"measurement": "Inhibition", "setting": "HepG2", "result": 10, "unit": "%"}]}, {"smiles": "Cc1cc(CN2CCC(C(=O)Nc3ccc(-c4nc5ccccc5[nH]4)cc3)CC2)oc1C", "values": [{"measurement": "Inhibition", "setting": "Plasmodium falciparum [1]", "result": 95, "unit": "%"}, {"measurement": "Inhibition", "setting": "Plasmodium falciparum [2]", "result": 9, "unit": "%"}, {"measurement": "Inhibition", "setting": "HepG2", "result": 0, "unit": "%"}]}]}
